DT40 TDP1 no CPT = qHTS for Inhibitors of human tyrosyl-DNA phosphodiesterase 1 (TDP1): qHTS in cells in absence of CPT. DT40 Tdp1-/- hTDP1 cells, no CPT, ATP luminescence, 48 h. Potency, µM (doses to about 46.2 µM), inactives show at the highest dose activity change, negative = growth inhibition, hits mostly inhibitors. 420,000 tested, 15% active. AID 686978, 2013; further: potency means the concentration at half of the fitted maximal effect; nearly all actives have a fitted effect of over 55% in size
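Seeded 400 DT40-hTDP1 cells/well (vehicle DMSO, no 20 nM CPT); pinned compounds; ≥48 hr at 37 °C; CellTiter-Glo luminescence as viability measure.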
DT40 TDP1 CPT = qHTS for Inhibitors of human tyrosyl-DNA phosphodiesterase 1 (TDP1): qHTS in cells in presence of CPT. chicken DT40 Tdp1-/-;hTDP1 cells + 20 nM CPT, ATP luminescence, 48 h. Potency, µM (titrated, usually from 46.2 µM), for inactives: top-dose activity change, negative = growth inhibition, hits mostly inhibitors. 420,000 tested, 12% active. AID 686979, 2013; further: potency means the concentration at half of the fitted maximal effect; nearly all actives have a fitted effect of over 55% in size
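Chicken DT40 Tdp1-/- cells complemented with human TDP1, 400 cells/well, exposed to compounds plus 20 nM camptothecin for at least 48 h at 37 C; viability read as ATP content by CellTiter-Glo luminescence.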
HT1080-NT tox = qHTS for induction of synthetic lethality in tumor cells producing 2HG: qHTS for the HT-1080-NT fibrosarcoma cell line. 360,000 tested, 1.6% active. AID 686970, 2013. HT-1080-NT fibrosarcoma viability, CellTiter-Glo ATP luminescence, 48 h. Potency, µM (titrated, usually from 46.1 µM), without a hit: at the highest dose activity, negative = less viability, hits mostly cytotoxic;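 further: NT is the 2HG producing partner of a matched IDH1 knockdown line; potency means the concentration at half of the fitted maximal effect; 0% = DMSO-treated cells and -100% = media-only wells without cells; nearly all actives have a fitted effect of over 55% in size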
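Fibrosarcoma NT cells, 750 per well in 5% FBS RPMI, were exposed to compound for 48 hours. Viability: CellTiter-Glo luminescence.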
IL1B secr inh = qHTS for Inhibitors of Inflammasome Signaling: IL-1-beta AlphaLISA Primary Screen. 360,000 tested, 4.7% active. activity change, % at 57.5 µM. THP-1 LPS/ATP IL-1B secretion, AlphaLISA, 16 h; hits give low values; in the data active means activity change below about -50%; inconclusive means mostly about -30% to -49%
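Secreted IL-1B measured by AlphaLISA bead assay after 16 h compound exposure of THP-1 cells; compounds (final up to 57.5 uM) added 1 h before LPS (250 ng/mL) and ATP (1.25 mM) stimulation; lower signal means less secretion.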
HT1080 IDH1KD tx = qHTS for induction of synthetic lethality in tumor cells producing 2HG: qHTS for the HT-1080-IDH1KD cell line; HT-1080 IDH1 knockdown viability, ATP luminescence, 48 h; Potency, µM (series often up to 46.1 µM), for the others: at the highest dose activity, negative = toxicity, most hits filed as cytotoxic; 360,000 tested, 2% active; AID 686971, 2013;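 further: potency means the concentration at half of the fitted maximal effect; 0% = DMSO wells and -100% = cell-free medium wells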
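Luminescent ATP read-out (CellTiter-Glo, 10 min at room temperature) after 48 h compound exposure at 37 °C gave viability of IDH1-knockdown HT-1080 cells. Activity was normalised to DMSO and cell-free wells, then fitted as concentration-response curves.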
An asterisk follows results filed as active; ? = inconclusive; . = no result given; ! = not confirmed by another sample; [ ] = remark or other dose. The list is not random: actives were taken first. Their share in the collection is about 19%. Unless noted, the call rests on the fitted dose curve; in most records, active means well fitted curve in the direction sought with a large enough effect; inconclusive means small, poorly fitted or top-dose-only effect, or another doubt; inactive means no such curve, though single readings can be large; an effect the other way counts as inactive or inconclusive. Unless noted, on the % scale 0 is the no-effect control and ±100 the full control effect.

SMILES	DT40 TDP1 no CPT	DT40 TDP1 CPT	HT1080-NT tox	IL1B secr inh	HT1080 IDH1KD tx
Cc1ccc(CSc2nc3cccnc3n2Cc2nc(-c3ccccc3F)oc2C)cc1	3.7µM*	4.6µM*	.	.	.
CC(C)c1ccc(S(=O)(=O)c2cc3cc(Br)ccc3oc2=O)cc1	?	-15%	13µM*	8	13µM*
Cc1ccccc1NC(=O)c1ccc2c(c1)c(C)c(C)n2Cc1ccccc1	4.1µM*	7.3µM*	.	.	.
CCc1ccc(CNC(=O)C(CC)n2ccc3cc(S(=O)(=O)N4CCCCC4)ccc32)cc1 (stereo not drawn)	23µM*	?	.	.	.
O=C(CSc1nnc(-c2cccnc2)n1-c1ccccc1)Nc1ccc2c(c1)OCO2	-18%	-7%	?	7	?
Cc1c(C(=O)N/N=C/c2ccccn2)nnn1-c1nonc1N	?	13%	18%	?	6%
COc1ccc(-c2nn(Cc3ccccc3)cc2C(=O)N2CCN(c3ccccn3)CC2)cc1OC	-20%	-3%	2%	-13	7%
O=C(NCC(=O)N1CCN(C(c2ccccc2)c2ccccc2)CC1)c1ccccc1Br	21µM*	?	-14%	5	-19%
CN1CCN(C(=S)c2cn(CCOc3ccccc3)c3ccccc23)CC1	8%	-1%	4%	16	1%
CCOCCOC(=O)c1[nH]c2c(c1C)C(=O)CC(c1ccc(OC)c(OC)c1)C2 (stereo not drawn)	13µM*	?	?	-26	?
CO[C@H]1CN(C)C(=O)c2ccc(NC(=O)C3CCC3)cc2OC[C@H](C)N(Cc2ccc(F)cc2)C[C@@H]1C	?	?	1%	-70*	-1%
CC(C)c1ccccc1NC(=O)CN(c1ccccc1)S(=O)(=O)N(C)C	-26%	?	.	.	.
COc1ccc2c(c1)n([O-])c1c([n+]2=O)CCC1	17%	-23%	9%	-2	10%
O=C(c1cccc(C(F)(F)F)c1)C1CCCN(C(=O)CN2CCOC2=O)C1 (stereo not drawn)	15%	3%	3%	0	14%
O=C(Nc1ccc2oc(-c3ccccc3)nc2c1)c1ccc2c(c1)OCCO2	16µM*	23µM*	?	-24	?
Cc1cc(C)c(C)c(S(=O)(=O)NCCCn2ccnc2)c1C	?	?	?	21	?
O=C(Cn1nnc(-c2cc(Cl)ccc2-n2cnnn2)n1)N1CCCc2ccccc21	21µM*	?	-2%	-11	-3%
COc1ccc(NC(=O)c2cc(-c3ccccn3)nc3ccccc23)c(OC)c1	15µM*	29µM*	0%	?	-16%
CC(C)(C)Nc1nc(Nc2ccc([N+](=O)[O-])cc2)nc(NC(C)(C)C)n1	21µM*	21µM*	-1%	-3	18%
CCN(CC)C(=O)C1=C(C)N(Cc2ccc(C(C)(C)C)cc2)C(=O)C(CC(=O)NC2CC2)C1 (stereo not drawn)	-19%	-5%	7%	13	12%
COc1ccc(CCNC(=O)C2CCC(C(C)(C)C)CC2)cc1OC (stereo not drawn)	?	?	4%	-28	-17%
O=C(/C=C/c1ccc(O)c(O)c1)c1ccc(S(=O)(=O)N2CCCCCC2)cc1	5.2µM*	4.6µM*	-8%	-74*	-8%
CN(C=O)c1ccc(CSc2ccccc2)cc1	-25%	-2%	14%	?	17%
OCCC1CN(Cc2cccc3c2OCO3)CCN1C1CCCC1 (stereo not drawn)	-12%	-27%	12%	22	16%
CCc1cccc(C)c1NC(=O)C1CCN(S(=O)(=O)c2c(C)noc2/C=C/c2c(C)cc(C)cc2C)CC1	10µM*	?	.	.	.
SMILES	DT40 TDP1 no CPT	DT40 TDP1 CPT	HT1080-NT tox	IL1B secr inh	HT1080 IDH1KD tx
Cc1cnc(CNC(=O)c2c3n(c(C)cc2=O)-c2ccccc2SC(c2ccsc2)C3)cn1 (stereo not drawn)	-7%	-10%	.	.	.
CCOC(=O)c1sc(NC(=O)CSc2nnc(Cc3ccccc3)o2)c(C#N)c1C	16µM*	12µM*	8%	-19	-4%[9.24 µM]
Cc1ccc(CNC(=O)CS(=O)(=O)CC(=O)O)cc1	31%	-1%	-3%	8	-2%
Cc1nn(C)c(C(=O)N/N=C/c2cc3c(cc2Br)OCO3)c1Br	18µM*	?	-1%	0	-11%
Cc1coc2c1C(=O)C(=O)c1c-2ccc2c(C)cccc12	4.6µM*	2.9µM*	-11%	-12	-14%
COc1cc(/C=N\NC(=O)CNC(=O)C2COc3ccccc3O2)ccc1O (stereo not drawn)	-2%	?	1%	17	4%
N#Cc1c(-c2cccs2)nc(SCC(=O)c2cccs2)[nH]c1=O	-11%	9%	-4%	-11	1%
CCOC(=O)c1c(C)oc2nc(C)nc(NCCc3ccc(OC)c(OC)c3)c12	18µM*	21µM*	.	.	.
CC1=C(C(=O)N2CCCCCC2)CC(CC(=O)NC2CCCC2)C(=O)N1Cc1ccc(C(C)(C)C)cc1 (stereo not drawn)	?	?	-5%	-73*	?
Oc1c(CN2CCN(c3ccccn3)CC2)cc(Cl)c2cccnc12	3.7µM*	4.6µM*	?	1	?
CCc1ccc2c(c1)C(C)=CC(C)(C)N2	?	?	7%	26	10%
COc1ccc(CCNC(=O)CSCc2ccc([N+](=O)[O-])cc2)cc1OC	26µM*	26µM*	1%	-14	-1%
c1ccc(Nc2nc(N3CCOCC3)nc(N3CCOCC3)n2)cc1	16µM*	16µM*	-19%	.	-17%
COc1ccc(/C=C/c2c([N+](=O)[O-])c(=O)n(C)c(=O)n2C)cc1O	?	-29%	-3%	-83*	-11%
Cc1cc(N/N=C2\CC(C)CC(C)(C)C2)nc2ccccc12 (stereo not drawn)	?	?	8%	36	-1%
CCCCN(C)S(=O)(=O)c1cc(Br)cc2c1N(C(=O)C1CC1)CC2	3.7µM*	8.2µM*	-16%	-21	-11%
CCCN(CCC)c1cc(C)nc2nc(-c3ccc(Cl)cc3)nn12	-15%	-12%	.	.	.
CSc1cccc(NC(=O)CCCOc2ccc(Cl)cc2C)c1	?	18µM*	?	-9	?
COc1ccc(-c2cc(-c3cc(C)ccc3O)[nH]n2)cc1	?	?	3.7µM*	?	?

High-throughput results as filed in PubChem.
